Assay results as given in PubChem BioAssay (EPA / NIEHS).
Results filed as inconclusive are left out. Calls of active or inactive are those of the source. The calls were made as follows, unless noted: active = hit-call score of the fitted dose curve at least 0.9, where 1 is the maximum; inconclusive = response in the unintended direction; inactive = score below 0.9.

How the values were obtained:
[1] = target: Peroxisome proliferator-activated receptor gamma (Homo sapiens) (UniProt P37231); experiment: OT_PPARg_PPARgSRC1_0480: Odyssey Thera (OT) 8-hour Protein-Complementation Assay for Peroxisome Proliferator-activated Receptor Gamma / SRC-1 Co-activator (AID 2283387);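 also: nuclear to cytoplasmic split Venus YFP fluorescence ratio reporting PPARg SRC-1 interaction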
Sequence of Peroxisome proliferator-activated receptor gamma (Homo sapiens) (P37231 whole entry, looked up, the tested form may be a part): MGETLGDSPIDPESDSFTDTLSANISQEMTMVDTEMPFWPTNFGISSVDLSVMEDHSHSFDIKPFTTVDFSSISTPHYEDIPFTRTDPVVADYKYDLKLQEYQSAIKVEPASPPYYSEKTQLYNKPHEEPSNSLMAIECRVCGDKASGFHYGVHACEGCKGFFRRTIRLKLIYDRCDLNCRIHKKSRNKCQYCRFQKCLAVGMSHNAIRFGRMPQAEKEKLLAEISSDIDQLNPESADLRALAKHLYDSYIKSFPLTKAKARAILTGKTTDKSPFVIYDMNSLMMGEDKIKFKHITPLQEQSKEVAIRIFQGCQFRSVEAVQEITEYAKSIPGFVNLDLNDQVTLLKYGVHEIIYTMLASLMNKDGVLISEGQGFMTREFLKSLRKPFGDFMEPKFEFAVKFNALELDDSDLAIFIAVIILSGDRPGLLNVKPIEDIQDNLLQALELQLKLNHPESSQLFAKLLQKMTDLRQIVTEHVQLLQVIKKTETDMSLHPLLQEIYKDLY
Summary of the method: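 Split-YFP (IFP1/IFP2) PPARg/SRC-1 reporter, HEK293T, 37 °C, 5% CO2; 8 h compound; formaldehyde fix + Draq5; high-content imaging, N/C ratio, ≥350 cells/image, positive direction vs DMSO.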

[2] = target: Peroxisome proliferator-activated receptor gamma (Homo sapiens) (UniProt P37231); experiment: OT_PPARg_PPARgSRC1_1440: Odyssey Thera (OT) 24-hour Protein-Complementation Assay for Peroxisome Proliferator-activated Receptor Gamma/ SRC-1 Co-activator (AID 2283388);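 also: nuclear to cytoplasmic ratio of reconstituted Venus YFP fluorescence in fixed imaged cells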
Summary of the method: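 Cells carrying the PPARg/SRC-1 fragment-complementation reporter receive compound for 24 hours, are fixed and counterstained with Draq5, then imaged. Increased nuclear relative to cytoplasmic YFP fluorescence above DMSO baseline indicates binding activity.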

[3] = CEETOX_H295R_11DCORT: CeeTox H295R High-throughput Steroidogenesis Assay for 11-Deoxycortisol (11DCORT) (AID 2283432; active = hit-call score of the fitted dose curve at least 0.9, where 1 is the maximum; inactive = score below 0.9;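 as to AC50: 11-deoxycortisol secreted into the medium measured by LC-MS/MS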); conditions: actives raise or lower the signal
Summary of the method: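 Steroidogenesis in human H295R cells: 48 h chemical exposure after forskolin priming, 11-deoxycortisol measured by LC-MS/MS.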

[4] = CEETOX_H295R_OHPREG: CeeTox H295R High-throughput Steroidogenesis Assay for OH-Pregnenolone (OHPREG) (AID 2283434; active = hit-call score of the fitted dose curve at least 0.9, where 1 is the maximum; inactive = score below 0.9); conditions: actives raise or lower the signal
Summary of the method: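 Readout: HPLC-MS/MS of 17alpha-hydroxypregnenolone in medium after 48 h chemical exposure of H295R cells pretreated with forskolin. Values fitted bidirectionally relative to DMSO; chemicals reducing viability to 20–70% were retested after 10-fold dilution.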

[5] = CEETOX_H295R_OHPROG: CeeTox H295R High-throughput Steroidogenesis Assay for OH-Progesterone (OHPROG) (AID 2283435; active = hit-call score of the fitted dose curve at least 0.9, where 1 is the maximum; inactive = score below 0.9;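 also: 17alpha-hydroxyprogesterone secreted into medium measured by HPLC-MS/MS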); conditions: actives raise or lower the signal
Summary of the method: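 HPLC-MS/MS quantification of 17alpha-hydroxyprogesterone secreted by H295R cells after 48 h chemical exposure, following 48 h 10 uM forskolin prestimulation. Gain or loss of signal fitted relative to DMSO. Viability checked by MTT in the same wells.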

[6] = CEETOX_H295R_CORTISOL: CeeTox H295R High-throughput Steroidogenesis Assay for Cortisol (AID 2283438; active = hit-call score of the fitted dose curve at least 0.9, where 1 is the maximum; inactive = score below 0.9;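 also: cortisol secreted into medium quantified by LC-MS/MS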); conditions: actives raise or lower the signal
Summary of the method: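 Read-out: cortisol in culture medium by reverse-phase C18 HPLC with ESI-positive tandem MS, after MTBE liquid-liquid extraction. Cells: human adrenal H295R, forskolin-primed (10 uM, 48 h) before 48 h chemical exposure in 0.1% DMSO.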

[7] = CEETOX_H295R_DOC: CeeTox H295R High-throughput Steroidogenesis Assay for DOC (AID 2283439; active = hit-call score of the fitted dose curve at least 0.9, where 1 is the maximum; inactive = score below 0.9); conditions: actives raise or lower the signal
Summary of the method: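 Human adrenocortical H295R cells, passages up to 10, received 10 uM forskolin for 48 h before chemical addition. After another 48 h exposure in 0.1% DMSO, secreted DOC was measured by LC-MS/MS, with gain or loss fitted against DMSO controls.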

[8] = CEETOX_H295R_ANDR: CeeTox H295R High-throughput Steroidogenesis Assay for Androstenedione (ANDR) (AID 2283436; active = hit-call score of the fitted dose curve at least 0.9, where 1 is the maximum; inactive = score below 0.9;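 also: human H295R adrenal cells exposed for 48 h with androstenedione measured in medium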); conditions: actives raise or lower the signal
Summary of the method: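 Steroidogenesis in H295R adrenal cells after 48 h dosing; androstenedione quantified by LC-MS/MS, with DMSO as negative control and baseline for bidirectional curve fitting.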

In the case of `CN(N=O)C(N)=O`, the outcome [1] is reported as “inactive” and the outcome [2] is reported as “inactive”.
With `OCCCCO` the outcome [1] was “inactive” and the outcome [2] was “inactive”.
For `COc1ccc(N)cc1`, the outcome [1] was “inactive”, the outcome [2] was “inactive” and the outcome [3] was “inactive”. For the same compound, the outcome [4] was “inactive”, the AC50 [5] was 31.7 µM (active) and the outcome [6] was “inactive”. The outcome [7] was “inactive”.
For `Cc1cc(Cl)ccc1OC(C)C(=O)O` (stereo unspecified), the outcome [1] was “inactive” and the outcome [2] was “inactive”.
In the case of `CCN(CCO)CCO`, the outcome [1] is reported as “inactive” and the outcome [2] is reported as “inactive”.
In the case of `COc1nn(C(=O)NS(=O)(=O)c2ccccc2OC(F)(F)F)c(=O)n1C`, the outcome [1] is reported as “inactive” and the outcome [2] is reported as “inactive”.
In the case of `C=CC(Cl)CCl` (stereo unspecified), the outcome [1] is reported as “inactive” and the outcome [2] is reported as “inactive”.
With `Cc1cc(Cl)ccc1OCCCC(=O)O` the outcome [1] was “inactive” and the outcome [2] was “inactive”.
In the case of `O=c1[nH]c(=O)n(Cl)c(=O)n1Cl`, the outcome [1] is reported as “inactive” and the outcome [2] is reported as “inactive”.
For `Nc1ncn[nH]1`, the outcome [1] was “inactive” and the outcome [2] was “inactive”.
With `O=S1OC[C@@H]2[C@H](CO1)[C@]1(Cl)C(Cl)=C(Cl)[C@@]2(Cl)C1(Cl)Cl` (stereo partly specified) the outcome [1] was “inactive”, the outcome [2] was “inactive” and the AC50 [3] was 39.7 µM (active). The AC50 [4] was 12.1 µM (active), the AC50 [5] was 41.2 µM (active) and the AC50 [8] was 50 µM (active). For the same compound, the AC50 [6] was 38.3 µM (active) and the AC50 [7] was 16.3 µM (active).
For `O=[N+]([O-])c1ccc(Cl)c([N+](=O)[O-])c1`, the outcome [1] was “inactive” and the outcome [2] was “inactive”.
With `CC(O)(CS(=O)(=O)c1ccc(F)cc1)C(=O)Nc1ccc(C#N)c(C(F)(F)F)c1` (stereo unspecified) the outcome [1] was “inactive” and the outcome [2] was “inactive”.
In the case of `O=C1c2ccccc2C(=O)C1C(=O)C(c1ccccc1)c1ccc(Cl)cc1` (stereo unspecified), the outcome [1] is reported as “inactive” and the AC50 [2] is reported as 69.3 µM (active).
With `O=[N+]([O-])c1ccccc1O` the outcome [1] was “inactive” and the outcome [2] was “inactive”.
With `O=C(NC(=O)c1c(F)cccc1F)Nc1cc(Cl)c(OC(F)(F)C(F)C(F)(F)F)cc1Cl` (stereo unspecified) the outcome [1] was “inactive” and the outcome [2] was “inactive”.
With `O=C(NC(=O)c1c(F)cccc1F)Nc1ccc(Cl)cc1` the outcome [1] was “inactive” and the outcome [2] was “inactive”.
With `CC1(C)[C@H](C(=O)O[C@H](C#N)c2cccc(Oc3ccccc3)c2)[C@@H]1/C=C(\Cl)C(F)(F)F` the outcome [1] was “inactive” and the outcome [2] was “inactive”.
For `CCC[CH2][Sn]([CH2]CCC)([CH2]CCC)[CH2]CCC`, the outcome [1] was “inactive” and the outcome [2] was “inactive”.
For `C=CCN=C=S`, the outcome [1] was “inactive” and the outcome [2] was “inactive”.
